# Data published in the supplement of paper PMC8975748.
# Structures can show the parent of a compound that is named as a salt.
# Tested on: Saccharomyces cerevisiae BY4741 SeMeCo community
# Assay: z-score of subpopulation abundance vs DMSO median, subpopulation auxotrophic for HLM; higher = larger share of this subpopulation than in DMSO controls
# Conditions: 10 µM; 24 h; SM minimal medium; subpopulation (auxotrophy): HLM
# In short: (§1)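 Scoring was based on each subpopulation's abundance, expressed as a z-score against the vehicle-well median. A Saccharomyces cerevisiae BY4741 community with four plasmids, each restoring one auxotrophy and encoding a distinct fluorescent protein, was pre-grown overnight to OD600 1.0, diluted to 0.3, and added at 70 µl to 384-well plates acoustically predosed with library drugs (10 µM final). It then grew 24 h in minimal SM medium before paraformaldehyde fixation and automated confocal microscopy, with single-auxotroph fluorescent strains setting thresholds and autofluorescence correction.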
row,SMILES,z-score of subpopulation abundance
1,CC[C@H](C)C(=O)O[C@H]1C[C@@H](C)C=C2C=C[C@H](C)[C@H](CC[C@@H]3C[C@@H](O)CC(=O)O3)[C@H]21 [Lovastatin],0.86
2,CN1[C@@H]2CC[C@H]1C[C@@H](OC(c1ccccc1)c1ccccc1)C2 [Benztropine mesylate],-0.44
3,CO/N=C(\C(=O)N[C@@H]1C(=O)N2C(C(=O)O)=C(CSc3nnnn3C)CS[C@H]12)c1csc(N)n1 [Cefmenoxime hydrochloride],-0.86
4,NCC[C@H](O)C(=O)N[C@@H]1C[C@H](N)[C@@H](O[C@H]2O[C@H](CN)[C@@H](O)[C@H](O)[C@H]2O)[C@H](O)[C@H]1O[C@H]1O[C@H](CO)[C@@H](O)[C@H](N)[C@H]1O [Amikacin hydrate],0.82
5,CO/N=C(\C(=O)N[C@@H]1C(=O)N2C(C(=O)O)=C(CSc3nc(C)c(CC(=O)O)s3)CS[C@H]12)c1csc(N)n1 [Cefodizime Sodium],-1.07
6,COc1ccc2c3c1O[C@H]1C[C@@H](O)C=C[C@@]31CCN(C)C2 [Galanthamine],1.04
7,CC[C@H](C)C(=O)O[C@H]1CCC=C2C=C[C@H](C)[C@H](CC[C@@H]3C[C@@H](O)CC(=O)O3)[C@H]21 [Mevastatin],-0.6
8,C[C@]12CC[C@@H]3c4ccc(OS(=O)(=O)O)cc4CC[C@H]3[C@@H]1CCC2=O [Estropipate],-0.64
9,O=C(Cn1ccnc1[N+](=O)[O-])NCc1ccccc1 [Benznidazole],-0.65
10,CCN(Cc1ccncc1)C(=O)C(CO)c1ccccc1 (stereo not drawn) [Tropicamide],-0.45

# Tested on: Saccharomyces cerevisiae BY4741 SeMeCo community
# Assay: z-score of subpopulation abundance vs DMSO median, subpopulation auxotrophic for HUM; higher = larger share of this subpopulation than in DMSO controls
# Conditions: 10 µM; 24 h; SM minimal medium; subpopulation (auxotrophy): HUM
# In short: as §1
row,SMILES,z-score of subpopulation abundance
1,CC(C)Cc1ccc(C(C)C(=O)O)cc1 (stereo not drawn) [Ibuprofen],-3.22
2,Fc1ccc(C(c2ccc(F)cc2)N2CCN(C/C=C/c3ccccc3)CC2)cc1 [Flunarizine 2HCl],0.51
3,COCCCN1CCC(NC(=O)c2cc(Cl)c(N)c3c2OCC3)CC1 [Prucalopride Succinate],1.42
4,CCCCOc1ccc(CC(=O)NO)cc1 [Bufexamac],-1.13
5,NCC[C@H](O)C(=O)N[C@@H]1C[C@H](N)[C@@H](O[C@H]2O[C@H](CN)[C@@H](O)[C@H](O)[C@H]2O)[C@H](O)[C@H]1O[C@H]1O[C@H](CO)[C@@H](O)[C@H](N)[C@H]1O [Amikacin disulfate],-0.51
6,O=C(Nc1cc(Cl)cc(Cl)c1O)c1c(O)c(Cl)cc(Cl)c1Cl [Oxyclozanide],-0.71
7,CCC(=O)NS(=O)(=O)c1ccc(-c2c(-c3ccccc3)noc2C)cc1 [Parecoxib Sodium],1.38
8,CN(CCN1CCC(OC(=O)Nc2ccccc2-c2ccccc2)CC1)C(=O)c1ccc(CN2CCC(C(N)=O)CC2)cc1 [Revefenacin],0.24
9,Cc1nnc(NS(=O)(=O)c2ccc(N)cc2)s1 [Sulfamethizole],-0.98
10,CC1=CC[C@@](O)(C(C)C)CC1 [Terpinen-4-ol],-0.35
11,CS(=O)(=O)c1ccc([C@@H](O)[C@@H](CF)NC(=O)C(Cl)Cl)cc1 [Florfenicol],-0.98
12,Cn1c([N+](=O)[O-])cnc1COC(N)=O [Ronidazole],-0.57
13,CC(=O)OCC(COC(C)=O)OC(C)=O [Triacetin],0.7
14,COc1ccc(Cl)cc1C(=O)NCCc1ccc(S(=O)(=O)NC(=O)NC2CCCCC2)cc1 [Glyburide (Glibenclamide)],-0.09
15,O=C(Nc1c(Cl)cncc1Cl)c1ccc(OC(F)F)c(OCC2CC2)c1 [Roflumilast],-0.17
16,CCN(CC)CCOc1ccc2c(c1)C(=O)c1cc(OCCN(CC)CC)ccc1-2 [Tilorone dihydrochloride],-0.66
17,CN(C)[C@@H](CCOc1cccc2ccccc12)c1ccccc1 [Dapoxetine HCl],-0.28
18,CN(C)CCC=C1c2ccccc2C(C)(C)c2ccccc21 [Melitracen hydrochloride],-0.78
19,COc1cc(Cc2cnc(N)nc2N)cc(OC)c1OC [Trimethoprim],-0.12

row,SMILES,z-score of subpopulation abundance
1,CC(C)c1c(C(=O)Nc2ccccc2)c(-c2ccccc2)c(-c2ccc(F)cc2)n1CC[C@@H](O)C[C@@H](O)CC(=O)O [Atorvastatin],2.1
2,COc1ccc(C2CNC(=O)C2)cc1OC1CCCC1 (stereo not drawn) [Rolipram],-0.22
3,NNc1nncc2ccccc12 [Hydralazine HCl],-0.64
4,COCCOC(=O)C1=C(C)NC(C)=C(C(=O)OC(C)C)C1c1cccc([N+](=O)[O-])c1 (stereo not drawn) [Nimodipine],-0.42
5,CCOC(=O)C1=C(C)NC(C)=C(C(=O)OC)C1c1cccc([N+](=O)[O-])c1 (stereo not drawn) [Nitrendipine],0.52
6,CC(C)n1c(/C=C/C(O)CC(O)CC(=O)O)c(-c2ccc(F)cc2)c2ccccc21 (stereo not drawn) [Fluvastatin Sodium],12.8
7,CCCN[C@H]1CCc2nc(N)sc2C1 [Pramipexole dihydrochloride],0.52
8,Cc1cc(C)nc(NS(=O)(=O)c2ccc(N)cc2)n1 [Sulfamethazine],-0.1
9,CC[C@H](C)C(=O)O[C@H]1C[C@@H](C)C=C2C=C[C@H](C)[C@H](CC[C@@H]3C[C@@H](O)CC(=O)O3)[C@H]21 [Lovastatin],1.12
10,CN1[C@@H]2CC[C@H]1C[C@@H](OC(c1ccccc1)c1ccccc1)C2 [Benztropine mesylate],-0.47
11,CO/N=C(\C(=O)N[C@@H]1C(=O)N2C(C(=O)O)=C(CSc3nnnn3C)CS[C@H]12)c1csc(N)n1 [Cefmenoxime hydrochloride],-0.02
12,NCC[C@H](O)C(=O)N[C@@H]1C[C@H](N)[C@@H](O[C@H]2O[C@H](CN)[C@@H](O)[C@H](O)[C@H]2O)[C@H](O)[C@H]1O[C@H]1O[C@H](CO)[C@@H](O)[C@H](N)[C@H]1O [Amikacin hydrate],-0.33
13,CO/N=C(\C(=O)N[C@@H]1C(=O)N2C(C(=O)O)=C(CSc3nc(C)c(CC(=O)O)s3)CS[C@H]12)c1csc(N)n1 [Cefodizime Sodium],-0.09
14,COc1ccc2c3c1O[C@H]1C[C@@H](O)C=C[C@@]31CCN(C)C2 [Galanthamine],1.27
15,CC[C@H](C)C(=O)O[C@H]1CCC=C2C=C[C@H](C)[C@H](CC[C@@H]3C[C@@H](O)CC(=O)O3)[C@H]21 [Mevastatin],-0.29
16,CN1CCN(CCCN2c3ccccc3Sc3ccc(C(F)(F)F)cc32)CC1 [Trifluoperazine 2HCl],0.42
17,C[C@]12CC[C@@H]3c4ccc(OS(=O)(=O)O)cc4CC[C@H]3[C@@H]1CCC2=O [Estropipate],-0.32
18,O=C(Cn1ccnc1[N+](=O)[O-])NCc1ccccc1 [Benznidazole],-0.52
19,CCN(Cc1ccncc1)C(=O)C(CO)c1ccccc1 (stereo not drawn) [Tropicamide],0.16
